This is a sample that favours compounds with a hit; in the whole collection about 7.4% have one here.
ELG1 genotox: induces genotoxicity in HEK293T cells with luciferase-tagged ELG1; HEK293T ELG1-luciferase reporter, luminescence, 16 h; Potency, µM (series often up to 46 µM), most hits filed as activators; hit rate 1.3% among 330,000; AID 504466; also: nearly all actives have a fitted effect of over 60% in size
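Screening used a luciferase reporter fused to human ELG1 in HEK293T cells. Luminescence was read on a CCD plate imager after 16 hr exposure and 30 min ONE-Glo incubation.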
NPC1 promoter act: NPC1 promoter activation; Huh7 NPC1 promoter luciferase reporter, 24 h; Potency, µM (highest dose often 9.22 µM), usual class: activators; hit rate 2.4% among 320,000; AID 485313; also: nearly all actives have a fitted effect of over 60% in size
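Luciferase expression driven by the NPC1 promoter was measured in stably transfected Huh7 cells after a 24 h compound incubation, using a luciferase reagent and a luminescence read.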
FLuc modulator: inhibits or activates purified firefly luciferase, miR-21 counter-screen; P08659; purified FLuc, Km substrates, luminescence inhibition; Potency, µM (titrated, usually from 57.5 µM), most hits filed as inhibitors; hit rate 6.9% among 360,000; AID 588342; also: nearly all actives have a fitted effect of over 55% in size
Target sequence (P08659 whole entry, looked up): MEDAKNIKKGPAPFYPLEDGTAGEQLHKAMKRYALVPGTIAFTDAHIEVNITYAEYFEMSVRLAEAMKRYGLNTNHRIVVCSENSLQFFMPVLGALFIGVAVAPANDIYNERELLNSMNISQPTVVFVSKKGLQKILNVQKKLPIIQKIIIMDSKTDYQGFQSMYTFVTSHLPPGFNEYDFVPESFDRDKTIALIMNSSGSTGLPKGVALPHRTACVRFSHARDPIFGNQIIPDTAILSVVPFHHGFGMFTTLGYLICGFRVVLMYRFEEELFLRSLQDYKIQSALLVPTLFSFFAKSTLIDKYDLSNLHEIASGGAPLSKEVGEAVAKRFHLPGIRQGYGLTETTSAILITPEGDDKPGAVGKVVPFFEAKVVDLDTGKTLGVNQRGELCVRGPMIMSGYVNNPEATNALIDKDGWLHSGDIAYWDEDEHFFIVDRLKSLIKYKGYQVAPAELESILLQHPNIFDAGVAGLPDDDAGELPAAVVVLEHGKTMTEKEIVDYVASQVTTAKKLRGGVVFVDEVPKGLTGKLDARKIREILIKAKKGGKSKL
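Biochemical qHTS of compounds, final roughly 60 µM downward over six points, against 10 nM purified firefly luciferase using Km concentrations of substrates (10 uM D-luciferin, 10 uM ATP) in Tris acetate pH 7.5 buffer; luminescence output.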
SMN2 splice enh: SMN2 splice variant enhancement | HEK293 SMN2-luciferase splicing reporter, luminescence, 30-36 h | Potency, µM (series often up to 46.1 µM), hits mostly activators | hit rate 2.8% among 210,000 | AID 1458; also: nearly all actives have a fitted effect of over 55% in size
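qHTS luciferase splicing reporter: luminescence rises when SMN2 exon 7 is included in transfected HEK293 cells. Compound exposure lasted 30-36 h at 37C, with 4.5 mM final sodium butyrate as control, followed by a ONE-Glo read.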
Rab9 prom act: Rab9 promoter activation; hit rate 2.8% among 320,000; Huh7 Rab9 promoter-luciferase reporter, luminescence, 24 h; Potency, µM (highest dose often 9.22 µM), most hits filed as activators; also: nearly all actives have a fitted effect of over 60% in size
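Using Huh7 cells stably transfected with Rab9 promoter–luciferase, compounds were incubated 24 h at 37 °C, 5% CO2; luciferase luminescence was read 10 min after reagent addition.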
A number is an active result; 0 = inactive; ? = inconclusive; - = no result shown; [ ] = remark or other dose. Calls follow the shape of the dose curve; as a rule, active = well fitted curve in the direction sought with a large enough effect; inconclusive = small, poorly fitted or top-dose-only effect, or another doubt; inactive = no such curve, though single readings can be large; an effect the other way counts as inactive or inconclusive.

SMILES | ELG1 genotox | NPC1 promoter act | FLuc modulator | SMN2 splice enh | Rab9 prom act
CCc1ccc(-c2nc(CSCC(=O)NCc3ccco3)c(C)o2)cc1 | 0 | 0 | 24µM | 0 | 0
COc1ccc(-c2cn(Cc3ccc(C(=O)c4ccccc4)cc3)nn2)cc1 | 18µM | ? | 11µM | - | ?
CC(NC(=O)C1CCN(C(=O)c2ccc(-n3ccc4ccccc43)s2)CC1)c1ccccc1 (stereo unspecified) | - | - | 13µM | - | -
COc1cccc(NC(=O)CN(C)S(=O)(=O)c2cccs2)c1 | - | - | ? | 0 | -
O=C1CC(c2ccccc2)CC(O)=C1C=Nc1ccccc1 (stereo unspecified) | 0 | 0 | 17µM | 0 | 0
Cc1ccc(-n2cc(CN3CCN(C(=O)c4ncn[nH]4)CC3)c(-c3ccc(F)cc3)n2)cc1 | 0 | 0 | 9.53µM | - | 0
CSc1ccc(NC(=O)NCc2ccccc2)cc1 | ? | 4.47µM | ? | - | 4.47µM
C=CCOC(=O)C(=O)/C=C/c1ccc2c(c1)Cc1ccccc1-2 | 0 | 0 | 11µM | - | 0
O=C(CNC(=O)CNC(=O)c1ccc(Cl)cc1Cl)NCc1cccc(Cl)c1 | 0 | 0 | 0 | - | 0
N#C/C(=C\c1cccs1)C(=O)c1ccccc1Cl | 0 | 0 | 21µM | - | 0
N#Cc1c(CSCC(=O)O)cc(=O)n2c1[nH]c1ccccc12 | 0 | 0 | ? | - | 0
Cc1ccc(NC(=O)c2cccc3ccccc23)cc1 | 0 | ? | 15µM | - | ?
CCN=C1S/C(=C\c2cn(CC(=O)NCc3ccco3)c3ccccc23)C(=O)N1CC | ? | 0 | 0 | - | 0
Cc1ccc2c(c1)c(N=Nc1cccc(C(=O)O)c1)c(O)n2C | 0 | 0 | 15.1µM | - | 0
Cc1ccc(Nc2nc(-c3cccnc3)cs2)cc1C | 2.3µM | ? | 0.85µM | - | ?
CC(=O)C1=C(O)C=C2Oc3c(C(C)=O)c(O)c(C)c(O)c3C2(C)C1=O (stereo unspecified) | - | - | - | 0 | -
N#C/C(=C\c1cccs1)C(=O)Nc1nccs1 | ? | 3.5µM | 4.3µM | ? | 2.8µM
c1ccc(Cc2nc(-c3ccccn3)no2)cc1 | ? | ? | 24µM | 25µM | 2.8µM
CC(C)(C)C(=O)N1CCN(c2nc3ccc(Br)cc3s2)CC1 | 0 | ? | ? | - | ?
Cc1cc(O)ccc1N/C=C/c1onc(C)c1[N+](=O)[O-] | ? | 3.2µM | ? | 20µM | 2.5µM
COc1nc(-c2ccccc2)cc(-c2ccc(OC)c(OC)c2)n1 | 0 | 0 | ? | 0 | 0
COc1ccc(C(=O)O/N=C(\C)c2nccs2)cc1 | 0 | 0 | 0.477µM | - | 0
COc1ccc(/C=C2\SC(=O)N(CCNC(=O)Cn3cnnn3)C2=O)cc1 | 3.98µM | 2.82µM | 12µM | 7.94µM | 3.16µM
Cc1cccc(N2CCN(C(=O)c3ccc4c(c3)N(Cc3ccccc3)C(=O)c3ccccc3S4(=O)=O)CC2C)c1 (stereo unspecified) | - | - | 0 | 0 | -
Cn1c(/N=C/c2c[nH]c3ccccc23)nc2ccccc21 | 0 | 0 | 0.13µM | - | 0
SMILES | ELG1 genotox | NPC1 promoter act | FLuc modulator | SMN2 splice enh | Rab9 prom act
COc1cccc(NC(=O)C(=O)NCC2CCCN2S(=O)(=O)c2ccccc2)c1 (stereo unspecified) | 0 | 0 | 15µM | - | ?
O=C(CSc1nnc(-c2ccccc2)o1)N1CCCCC1 | ? | 2.8µM | 15µM | - | 2.5µM
CCN1CCN(C(=O)c2cc(=O)c3cc(C)ccc3o2)CC1 | 0 | 0 | 0 | - | 0
Clc1cccc2sc(N3CCCCC3)nc12 | 23.1µM | 0 | 23.9µM | ? | ?
COC(=O)[C@@]1(Cc2ccccc2)[C@H]2C(=O)N(C)C(=O)[C@H]2[C@H]2CN=C(SCC(=O)c3ccccc3)N21 | 0 | - | - | - | -
Oc1ccc(/C=N/Nc2ccccc2)cc1 | 0 | 0 | 0 | 0 | 0
C=CCOc1c(CNc2cccc(C(=O)O)c2)cccc1OC | ? | ? | 15µM | ? | ?
Cc1[nH]n2c(=O)c3c(nc2c1-c1ccc(Cl)cc1)CCC3 | 0 | 0 | 0 | - | 0
C/C(=N\NC(=O)c1sccc1C)c1ccncc1 | 10µM | ? | 17µM | - | 3.2µM
CCOc1ccc2nc3sc(C(=O)N4CCOCC4)c(N)c3cc2c1 | 0 | 0.56µM | 1.5µM | 1.3µM | 0.56µM
COc1ccc(NC(=O)c2nnn(Cc3nc(-c4cc(OC)c(OC)c(OC)c4)oc3C)c2C)cc1Cl | - | - | 0 | 0 | -
N#Cc1ccsc1NC(=O)COC(=O)c1cc(Br)ccc1O | 0 | 0 | 9.53µM | - | ?
CCN(CC)c1ccc(NC(=O)COC(=O)c2cccs2)cc1 | 0 | 0 | 12µM | 0 | 0
O=C(O)c1cccc(NC(=O)c2ccc(N3C(=O)c4ccc(C(=O)Nc5cccc(C(=O)O)c5)cc4C3=O)cc2)c1 | 0 | 0 | 27µM | - | ?
O=C(/C(C=Nc1ccc(Br)cc1)=C(/O)c1ccco1)C(F)(F)F | ? | ? | 6µM | 14µM | 3.2µM
COc1ccc(CNc2nc(-c3ccco3)nn2S(=O)(=O)c2ccc3ccccc3c2)cc1OC | - | - | 0 | - | -
c1ccc2oc(-c3csc(NCC4CCCO4)n3)cc2c1 (stereo unspecified) | 2.3µM | 1.6µM | 1.5µM | ? | 0.4µM
CCOC(=O)CNC(=O)CSc1ncnc2c1nnn2-c1ccc(F)cc1 | 0 | 0 | ? | 0 | 0
Cc1ccc(-c2cnn3c(N4CCOCC4)cc(C)nc23)cc1 | ? | 0 | 0.48µM | - | 0
Cc1cccc(Nc2nnc(SCc3cc(=O)n4cc(C)ccc4n3)s2)c1 | 0 | 0 | 0 | 0 | 0
CCOC(=O)Nc1cc(C(=O)OC)ccc1C | 0 | 0 | 0 | 0 | 0
O=C(Nc1cccc(S(=O)(=O)NCc2ccco2)c1)c1cccc(Cl)c1 | 0 | - | - | - | -
CCOc1ccc(NC(=O)COc2ccc(C(=O)NCc3cccc(OC)c3)cc2OC)cc1 | 0 | 0 | 0 | - | 0
CCOc1ccccc1C(=O)N(Cc1ccc(N(C)C)cc1)CC1CCCO1 (stereo unspecified) | - | - | 0 | 0 | -
Cc1ccc(C(=O)Nc2cccc(C(=O)N/N=C/c3ccc(O)cc3)c2)cc1 | 0 | 1.4µM | 0.67µM | - | 2µM
SMILES | ELG1 genotox | NPC1 promoter act | FLuc modulator | SMN2 splice enh | Rab9 prom act
Cc1ccc(NC(=S)NCc2ccc(Cl)cc2)c(C)c1 | 0 | 0 | 0 | - | 0
CCn1nnc(NC(=O)c2cccnc2)n1 | 0 | 0 | 0 | 0 | 0
S=C(c1ccc(-c2ccccc2Cl)o1)N1CCCCC1 | ? | 2.8µM | 5.4µM | 13µM | 3.5µM
N#C/C(=C\c1ccccc1)c1nc2ncccc2[nH]1 | 0 | 0 | 13.5µM | 0 | 0
CCN1CCN(C(=O)c2cc(-c3ccco3)nc3ccccc23)CC1 | 0 | 0 | ? | - | 0
CCOC(=O)c1sc(-c2ccc(F)cc2)cc1N | 14µM | ? | 9.5µM | ? | 2.5µM
Cc1nc(Nc2ccccc2)c2nc(-c3ccccc3)n(CCCN3CCCCC3C)c2n1 (stereo unspecified) | - | - | - | 0 | -
CCCn1c2ccccc2c2cnn(CC(=O)Nc3cc(C)c(Cl)cc3OC)c(=O)c21 | - | - | 0 | - | -
CCN1CCN(Cc2ccc(NC(=O)c3cc(NC(=O)c4ccno4)cc(OC)c3)cc2C(F)(F)F)CC1 | 0 | 0 | 0 | - | 0
CN=C1S/C(=C\c2cn(CC(=O)OC)c3ccccc23)C(=O)N1C | 0 | 0 | 17µM | 0 | 0
O=C(CSCc1cnn(-c2ccccc2)c1-n1cccc1)Nc1ccc(F)cc1F | - | - | 0 | - | -
COc1ccc(-c2noc(-c3cc(C(C)C)[nH]n3)n2)cc1 | - | - | 21.3µM | - | -
O=C(CSc1nnc(-c2ccccc2)o1)N1CCCc2ccccc21 | - | - | 0 | 0 | -
c1cncc(CSc2ccc(-c3ccc4c(c3)OCO4)nn2)c1 | 0 | 3.2µM | 17µM | 0 | 2.8µM

High-throughput results: PubChem, National Center for Advancing Translational Sciences (NCATS)
